# Inconclusive results are not listed. Activity calls are given as the source filed them. How the source made its calls, unless noted: active means hit-call score of the fitted dose curve at least 0.9, where 1 is the maximum; inactive means score below 0.9.
# How the values were obtained:
# [1] = test system: SRY-box transcription factor 17 (SOX17) Protein Expression, Deisenroth Lab, SOX17 (gene 64321); assay: CCTE_Deisenroth_DEVTOX-GLR_legacy_Sox17: (Legacy) CCTE's DevTox GLR-Endo Assay Evaluation of SRY-box transcription factor 17 (SOX17) Protein Expression, Deisenroth Lab (AID 2284341); details: actives raise or lower the signal
# How it was run: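 Percent SOX17-positive cells, scored by high-content imaging as mean intensity exceeding pluripotent-control median by 5x BMAD, divided by cell count. Human RUES2-GLR endoderm differentiation, 48 h, two exposures 24 h apart, 1 nM–200 uM; DMSO-referenced bidirectional fitting.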
# [2] = test system: SRY-box transcription factor 2 (SOX2) Protein Expression, Deisenroth Lab, SOX2 (gene 6657); assay: CCTE_Deisenroth_DEVTOX-GLR_legacy_Sox2: (Legacy) CCTE's DevTox GLR-Endo Assay Evaluation of SRY-box transcription factor 2 (SOX2) Protein Expression, Deisenroth Lab (AID 2284346)
# How it was run: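 RUES2-GLR human pluripotent cells seeded 24 h, then differentiated 48 h in defined media with two chemical doses 24 h apart (10-point, 1 nM–200 uM). Fixed, nuclear-stained, imaged; % Sox2+ cells (>5x BMAD over endoderm control median), DMSO-subtracted, fitted upward.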
# [3] = test system: SRY-box transcription factor 2 (SOX2) Protein Expression, Deisenroth Lab, SOX2 (gene 6657); assay: CCTE_Deisenroth_DEVTOX-GLR_Endo_SOX2: CCTE's DevTox GLR-Endo Assay Evaluation of SRY-box transcription factor 2 (SOX2) Protein Expression, Deisenroth Lab (AID 2284412; active means hit-call score of the fitted dose curve at least 0.9, where 1 is the maximum)
# Method: CCTE_Deisenroth_DEVTOX-GLR_Endo assay is a cell-based, multiplex-readout assay that uses RUES2-GLR, a human pluripotent cell line, with measurements taken at 48 hours after chemical dosing in a 384-well microplateCCTE_Deisenroth_DEVTOX-GLR_Endo_SOX2 is 1 of 4 assay components calculated from the CCTE_Deisenroth_DEVTOX-GLR_Endo assay and it measures the percentage of cells in an ectoderm state. Using a type of inducible fluorescent protein reporter, gain-of-signal activity can be used to understand changes in gene expression with fluorescent microscopy. The percentage SOX2+ cells are determined by calculating the number of SOX2+ cells divided by the cell count. To generalize the intended target to other relatable targets, this assay component is annotated to the transcription factor intended target family, where the subfamily is SRY-related HMG-box.Data from the assay component CCTE_Deisenroth_DEVTOX-GLR_Endo_SOX2 was analyzed as 1 assay endpoint. The endpoint is the percent SOX2+ cell population minus the 0.2% DMSO control in the CCTE_Deisenroth_DEVTOX-GLR_Endo assay. Furthermore, this assay endpoint can be referred to as a secondary readout, because this assay has produced multiple assay endpoints where this one serves as a measure of ectoderm differentiation.
# All assay protocols are aligned to the DevTox GLR-Endo assay workflow. Cells are seeded into 384-well microplates for 24 hours prior to initiating differentiation in defined media for a total duration of 48 hours. A total of two chemical exposures are administered in 24-hour intervals during the 48-hour differentiation period. At the assay termination point, cells are fixed and stained with a fluorescent dye demarcating the nucleus. High-content imaging is used to acquire brightfield and fluorescent channel images across 5 fields per well. Cell identification and mean biomarker fluorescence intensities are calculated with image analysis software to determine the total cell counts for viability assessment and the biomarker expression frequency for each lineage-dependent assay. […]
# [4] = test system: SRY-box transcription factor 17 (SOX17) Protein Expression, Deisenroth Lab, SOX17 (gene 64321); assay: CCTE_Deisenroth_DEVTOX-GLR_Endo_SOX17: CCTE's DevTox GLR-Endo Assay Evaluation of SRY-box transcription factor 17 (SOX17) Protein Expression, Deisenroth Lab (AID 2284413)
# How it was run: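 Endpoint: % change in SOX17+ fraction (SOX17+ cells / cell count) vs 0.2% DMSO solvent control. RUES2-GLR reporter cells, 48 h endoderm differentiation, two doses at 24 h intervals, high-content fluorescence imaging, 5 fields/well.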
# [5] = test system: Brachyury (BRA) Protein Expression, TBXT (gene 6862); assay: CCTE_Deisenroth_DEVTOX-GLR_Endo_BRA: CCTE's DevTox GLR-Endo Assay Evaluation of Brachyury (BRA) Protein Expression, Deisenroth Lab (AID 2284417)
# How it was run: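 Endpoint is the fraction of BRA reporter-positive cells over total nuclei, corrected by subtracting the 0.2% DMSO value. Chemicals (1 nM - 200 uM, 10 points) were dosed twice during 48 h differentiation of RUES2-GLR cells, read by imaging.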
# [6] = CCTE_Deisenroth_DEVTOX-GLR_Endo_CellCount: Viability Assessment in CCTE's DevTox GLR-Endo Assay, Deisenroth Lab (AID 2284420)
# How it was run: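 Nuclei counted by fluorescence microscopy as a surrogate for cell number, expressed as percent change relative to 0.2% DMSO control. Human RUES2-GLR cells, 48 h differentiation, dosed twice; 1 nM - 200 uM series.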
# [7] = CCTE_Mundy_HCI_iCellGluta_NOG_NeuriteCount: CCTE's Neurite Outgrowth Assay in iCellGluta cells for Neurite Count, Mundy Lab (AID 2284342; active means hit-call score of the fitted dose curve at least 0.9, where 1 is the maximum;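 further: chemical exposure about 48 hours starting 2 hours after plating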)
# [8] = CCTE_Deisenroth_H295R-HTRF_384WELL_ESTRADIOL: CCTE's H295R-HTRF Assay Evaluation of Estradiol Concentration, Deisenroth Lab (AID 2284361); details: actives raise or lower the signal
# How it was run: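 H295R cells exposed 48 h to chemicals at 0.001 - 100 uM final (nine points, triplicate); estradiol in conditioned medium measured by HTRF immunoassay, fitted bidirectionally versus DMSO. Viability by CellTiter-Glo on same plates.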
# [9] = CCTE_Deisenroth_H295R-HTRF_384WELL_TESTOSTERONE: CCTE's H295R-HTRF Assay Evaluation of Testosterone Concentration, Deisenroth Lab (AID 2284373); details: actives raise or lower the signal
# How it was run: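 Secreted testosterone was quantified by HTRF immunoassay of medium from human adrenocortical H295R cells after 48 h chemical exposure at 0.001–100 uM final. Gain or loss was fitted against DMSO. ATP-based viability was read on matched wells, five experimental replicates.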
# [10] = CCTE_Deisenroth_H295R-HTRF_384WELL_CTOX: Cytotoxicity Assessment in CCTE's H295R-HTRF Assay, Deisenroth Lab (AID 2284380; active means hit-call score of the fitted dose curve at least 0.9, where 1 is the maximum)
# How it was run: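 H295R adrenocortical carcinoma cells plated 24 h, then exposed 48 h to nine-point series 0.001–100 uM final, triplicate, n=5. ATP measured by CellTiter-Glo 2.0 luminescence on same plates after medium collection; loss versus DMSO.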
smiles,measurement,setting,value
CO[C@H]1/C=C/O[C@@]2(C)Oc3c(C)c(O)c4c(O)c(c(/C=N/N5CCN(C)CC5)c(O)c4c3C2=O)NC(=O)/C(C)=C\C=C\[C@H](C)[C@H](O)[C@@H](C)[C@@H](O)[C@@H](C)[C@H](OC(C)=O)[C@@H]1C,AC50,[1],72.4 µM (active)
same,outcome,[2],inactive
same,AC50,[3],83.6 µM (active)
same,AC50,[4],70.3 µM (active)
same,AC50,[5],88.8 µM (active)
same,AC50,[6],41.5 µM (active)
O=C1O[C@H]([C@@H](O)CO)C(O)=C1O,outcome,[7],inactive
Clc1ccccc1C(c1ccccc1)(c1ccccc1)n1ccnc1,AC50,[8],0.129 µM (active)
same,AC50,[9],0.117 µM (active)
same,outcome,[10],inactive
CCCCOC(=O)c1ccc(O)cc1,AC50,[1],55.3 µM (active)
same,AC50,[2],100 µM (active)
same,AC50,[8],54.3 µM (active)
same,outcome,[9],inactive
same,outcome,[10],inactive
same,AC50,[3],152 µM (active)
same,AC50,[4],56.3 µM (active)
same,AC50,[5],66.5 µM (active)
same,AC50,[6],37.9 µM (active)
O=c1c(-c2ccc(O)cc2)coc2cc(O)cc(O)c12,AC50,[8],21.6 µM (active)
same,AC50,[9],6.78 µM (active)
same,outcome,[10],inactive
CC(=O)N1CCN(c2ccc(OC[C@H]3CO[C@](Cn4ccnc4)(c4ccc(Cl)cc4Cl)O3)cc2)CC1,outcome,[8],inactive
same,AC50,[9],0.947 µM (active)
same,outcome,[10],inactive
OCCO,outcome,[1],inactive
same,outcome,[2],inactive
same,outcome,[4],inactive
same,outcome,[5],inactive
same,outcome,[6],inactive
CC/C(=C(/CC)c1ccc(O)cc1)c1ccc(O)cc1,AC50,[1],1.24 µM (active)
same,AC50,[2],2.43 µM (active)
same,AC50,[3],2.78 µM (active)
same,AC50,[4],0.65 µM (active)
same,AC50,[5],0.891 µM (active)
same,AC50,[6],1.58 µM (active)

# — PubChem BioAssay (EPA / NIEHS)
